Screening results (PubChem BioAssay)
Compounds with a hit are over-represented: about 2.9% of the library has one in this group of screens.
ZTA DNA inh = counter-screen for EBNA-1 inhibitors: inhibitors of Epstein-Barr virus ZTA. P03206. ZTA-DNA binding, fluorescence polarization. inhibition, % at 11 µM. hit rate 0.15% among 320,000. AID 2234; in the data active = inhibition above about 33%
PAFAH2 inh = PAFAH2 (human) inhibition; hit rate 0.99% among 340,000; recombinant PAFAH2, FP-rhodamine activity probe, fluorescence polarization; inhibition, % at 3.39 µM; AID 492956;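 active = inhibition above the mean over all tested compounds plus 3 SD, cut at about 30% in these data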;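 note: inhibitors block probe labeling of enzyme so polarization drops; 0% = enzyme with DMSO and 100% = wells lacking PAFAH2 protein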
PAFAH1B3 FP inh = inhibitors of human PAFAH1B3; hit rate 0.28% among 340,000; recombinant PAFAH1B3, FP-rhodamine probe, fluorescence polarization; inhibition, % at 3.39 µM; Q15102;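 active = inhibition above the screen-wide average of all tested compounds plus 3 SD, cut at about 25% in these data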;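 note: 0% = enzyme with DMSO only and 100% = wells lacking PAFAH1B3 protein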
EBNA-1 inh = blocks EBNA-1 binding to DNA. EBNA-1 DNA binding, fluorescence polarization. inhibition, % at 14.8 µM. hit rate 0.34% among 300,000; in the data active = inhibition above about 28%
pPAFAH inh = inhibitors of human plasma PAF acetylhydrolase (pPAFAH); Q13093; recombinant pPAFAH, FP-rhodamine probe fluorescence polarization; inhibition, % at 3.39 µM; hit rate 1.5% among 330,000; AID 463082;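 active = inhibition above the mean inhibition across the screen plus 3 SD, cut at about 25% in these data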;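 note: inhibitors block binding of the rhodamine activity-based probe so polarization drops; 0% = enzyme with DMSO and 100% = wells lacking pPAFAH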
Target sequence (Q13093 whole entry, looked up): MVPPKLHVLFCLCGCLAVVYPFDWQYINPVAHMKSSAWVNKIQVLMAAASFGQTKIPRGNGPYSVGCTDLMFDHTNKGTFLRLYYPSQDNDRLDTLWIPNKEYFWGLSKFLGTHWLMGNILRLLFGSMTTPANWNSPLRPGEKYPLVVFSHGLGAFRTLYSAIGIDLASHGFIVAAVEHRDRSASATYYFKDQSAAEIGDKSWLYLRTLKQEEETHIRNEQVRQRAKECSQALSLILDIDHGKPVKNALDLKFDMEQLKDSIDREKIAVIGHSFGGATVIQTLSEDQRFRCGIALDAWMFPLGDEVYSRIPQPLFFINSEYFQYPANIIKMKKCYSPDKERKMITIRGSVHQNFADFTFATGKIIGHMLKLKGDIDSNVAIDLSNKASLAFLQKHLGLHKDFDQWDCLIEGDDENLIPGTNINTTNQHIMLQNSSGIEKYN
PAFAH1B2 FP inh = PAFAH1B2 (human) inhibition. inhibition, % at 3.39 µM. P68402. recombinant PAFAH1B2, FP-rhodamine activity probe, fluorescence polarization. hit rate 1.2% among 340,000;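 active = inhibition above the mean of all tested compounds plus 3 SD, cut at about 24% in these data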;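 note: 0% = enzyme with DMSO and 100% = wells lacking PAFAH1B2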
Target sequence (P68402 whole entry, looked up): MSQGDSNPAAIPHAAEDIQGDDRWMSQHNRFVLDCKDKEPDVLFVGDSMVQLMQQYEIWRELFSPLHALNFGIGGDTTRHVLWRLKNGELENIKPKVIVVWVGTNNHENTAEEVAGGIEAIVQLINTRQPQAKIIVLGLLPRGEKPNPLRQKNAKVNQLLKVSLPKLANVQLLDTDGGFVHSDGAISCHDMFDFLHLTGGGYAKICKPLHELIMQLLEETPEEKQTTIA
EBNA-1 inh conf = EBNA-1 (EBV) inhibition, confirmation | shares compounds with EBNA-1 inh | Recombinant EBNA-1 DBD, Cy5-DNA fluorescence polarization | inhibition, % at 14.8 µM | hit rate 35% among 830 | AID 2292;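 active = mean inhibition across replicates above a set limit taken from the earlier primary screen, cut at about 28% in these data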;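 note: plate controls were EBNA-1 protein with DMSO for no effect and wells lacking EBNA-1 for full effect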
ZTA counter trip = blocks Epstein-Barr virus ZTA in triplicate, EBNA-1 counter-screen | shares compounds with EBNA-1 inh | Zta-ZRE DNA binding, Cy5 fluorescence polarization | inhibition, % at 11.1 µM | 830 tested, under 10 active | AID 2328;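 active = mean inhibition over triplicates above a set limit taken from the primary EBNA-1 screen, cut at about 37% in these data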;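 note: purified full length Zta protein with Cy5 labeled ZRE DNA probe; 0% = Zta with DMSO and 100% = wells lacking Zta protein; inhibitors lower polarization by freeing the labeled DNA probe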
Numbers without * were called inactive; nt = no result shown; + = active, no number.

SMILES	ZTA DNA inh	PAFAH2 inh	PAFAH1B3 FP inh	EBNA-1 inh	pPAFAH inh	PAFAH1B2 FP inh	others
O=C(COC(=O)C1CC1)Nc1ncc(C(F)(F)F)cc1Cl	-8	13	0	1	15	3
CCCCNC(=O)Oc1c(Br)cc2sc(=O)oc2c1Br	26	nt	nt	-2	52*	nt
CN(Cc1ccon1)C(=O)C1CCN(C2CCN(CCCc3ccccc3)CC2)CC1	nt	6	2	nt	nt	1
O=C(NCC(F)(F)F)Nc1cccnc1	-7	1	3	80*	-2	2	EBNA-1 inh conf=3;ZTA counter trip=2
CCOC(=O)C1C(C(=O)OC)=C(C(=O)OC)c2ccccc2N1S(=O)(=O)C(F)(F)F (configuration not stated)	nt	-7	1	nt	0	0
CCC1=Nc2cc(C(=O)NCCN3CCOCC3)ccc2Sc2ccc(Br)cc21	-2	5	1	-1	-2	5
Cc1nc(N2CCCCC2)sc1C(=O)c1cccc([N+](=O)[O-])c1	-15	5	5	-13	11	1
COC(=O)C1=C(N)N(c2ccccc2C(F)(F)F)C2=C(C(=O)CCC2)C1c1ccc2c(c1)OCO2 (configuration not stated)	0	2	6	31*	5	5	EBNA-1 inh conf=-7;ZTA counter trip=-3
Cc1ccc(CN(C(=O)c2csnn2)C(C(=O)NC2CCCC2)c2ccccn2)cc1 (configuration not stated)	-9	2	-3	-6	-4	6
CCOc1ccc(Nc2nc(Cc3nnc(SCC(=O)O)o3)cs2)cc1	0	12	12	-2	28*	3
COc1ccccc1/C=C/C(=O)OCC(=O)c1c(N)n(C)c(=O)n(C)c1=O	-4	-2	6	48*	-4	3	EBNA-1 inh conf=26;ZTA counter trip=8
CN1C(=O)N(C)C2(c3ccccc3)Nn3c(s/c(=C/c4ccco4)c3=O)=NC12c1ccccc1 (configuration not stated)	-3	2	0	45*	6	4	EBNA-1 inh conf=77*;ZTA counter trip=10
Cc1ccccc1C(=O)N1CCC(C(=O)N(CC(C)C)c2c(N)n(Cc3ccccc3)c(=O)[nH]c2=O)CC1	12	5	4	-10	3	5
Cc1csc(NC(=O)CSc2nccn2C)n1	-6	3	5	0	-3	1
CCOc1cc(C(N)=O)cc(OCC)c1OCC	-8	-1	8	1	1	0
CN1C(=O)CC(C(=O)Nc2ccccc2F)SC1=Nc1ccc2c(c1)OCO2 (configuration not stated)	-2	-9	2	28*	-7	2	EBNA-1 inh conf=50*;ZTA counter trip=4
C=CCN(c1ccc(F)cc1)S(=O)(=O)c1cc(C(=O)OCC(=O)N(C)C2CCS(=O)(=O)C2)ccc1Cl (configuration not stated)	-24	4	5	-6	2	21
COC(=O)C(=N/Nc1ccccc1C(=O)OC)/C(C)=N/O	9	-7	3	57*	1	1	EBNA-1 inh conf=42*;ZTA counter trip=-2
CCCOC(=O)c1cc(-c2ccc(C=O)o2)ccc1Cl	-16	-4	1	7	14	1
O=C(O)C1CCCN(S(=O)(=O)c2ccc(Br)s2)C1 (configuration not stated)	-12	5	8	-18	4	12
O=C(Nc1cccc(NC(=O)c2ccccc2Cl)c1)c1ccc(F)cc1	-8	-1	13	3	-3	3
CCC1c2ccccc2C(=O)C1C(N)=O (configuration not stated)	nt	1	2	nt	nt	3
O=C(CSc1nc2ccccc2s1)Nc1nccs1	1	7	3	65*	-4	5	EBNA-1 inh conf=11;ZTA counter trip=-1
CCOC(=O)c1ccccc1NC(=O)COC(=O)CC1CCCCC1	8	1	2	2	2	-1
Cc1ccc(NS(=O)(=O)c2ccc(NC(=O)c3ccccc3C(=O)O)cc2)c(C)c1	-22	4	4	0	34*	11
SMILES	ZTA DNA inh	PAFAH2 inh	PAFAH1B3 FP inh	EBNA-1 inh	pPAFAH inh	PAFAH1B2 FP inh	others
O=C(N/N=C/c1cccc([N+](=O)[O-])c1)c1cc(-c2ccc3c(c2)OCO3)n[nH]1	-2	11	-2	62*	3	-3	EBNA-1 inh conf=23;ZTA counter trip=12
O=C(Nc1cccc(-c2nnc(-c3ccccc3)o2)c1)C1CCCCC1	11	-4	-2	75*	0	4	EBNA-1 inh conf=107*;ZTA counter trip=-5
CC(=O)N(c1ccc2oc(=O)sc2c1)S(=O)(=O)c1ccccc1	-12	7	6	2	4	12
Cc1ccc(C)c(-c2cc(C(=O)NNC(=S)NCC(C)C)c3ccccc3n2)c1	19	9	0	-4	26*	0
O=C(CCCCCNc1nc(=S)[nH]c2ccccc12)NCCc1ccc(Cl)cc1	3	0	-2	66*	7	2	EBNA-1 inh conf=68*;ZTA counter trip=2
Cc1ccccc1OCc1occc1C(=O)Nc1cccc(-n2cnnn2)c1	14	-21	-8	10	-7	-6
COc1ccc(C)cc1NC(=O)CN1CCN(S(=O)(=O)c2ccc(Br)cc2)CC1	0	2	-3	-3	-4	28*
CCOc1ncccc1C(=O)OCC(=O)Nc1ccc(C(N)=O)cc1	-5	4	4	+	1	2	EBNA-1 inh conf=7;ZTA counter trip=11
C=CCNC(=S)NNC(=O)c1ccccc1	4	0	2	77*	-2	0	EBNA-1 inh conf=-3;ZTA counter trip=7
COc1cccc(-n2nnc3c(=O)n(Cc4ccc(Br)cc4)cnc32)c1	7	-1	-10	35*	-3	-6	EBNA-1 inh conf=7;ZTA counter trip=8
O=C(Nc1cccc2ccccc12)C1CCN(C(=O)NCc2ccccc2)CC1	-4	9	-3	-1	4	4
CCCn1c(SCC(=O)NC2CCCC2)nnc1-c1cccnc1	7	-2	12	1	8	4
O=C1OC(Nc2cc(Br)cc3cccnc23)c2ccccc21 (configuration not stated)	2	22	69*	0	30*	18
CN(Cc1nc2ccccc2c(=O)[nH]1)C(=O)C1CC(=O)N(c2cccc3ccccc23)C1 (configuration not stated)	nt	4	13	nt	6	3
COc1ccc(-n2cccc2/C=C2\C(=N)N3N=C(C(C)C)SC3=NC2=O)cc1	3	11	1	8	5	8
COc1n[nH]c(C(=O)Nc2nc3ccccc3s2)c1[N+](=O)[O-]	0	19	-1	34*	12	10	EBNA-1 inh conf=0;ZTA counter trip=-3
Oc1cccc(/C=N/N=C/c2cccc(O)c2O)c1O	14	-16	-4	9	5	-8
